Screens from PubChem.
Apoferritin bind: qHTS Assay for Identification of Novel General Anesthetics | apoferritin/1-aminoanthracene competitive binding, fluorescence | Potency, µM (highest dose often 77.5 µM), without a hit: at the top dose activity change, negative = displacement, usual class: inhibitors | 350,000 tested, 0.074% active | AID 485281, 2010; note: % is set by controls: 0 for no effect and ±100 for the full control effect; nearly all actives have a fitted effect of over 20% in size
Target sequence (P02791 2-175 limits assumed): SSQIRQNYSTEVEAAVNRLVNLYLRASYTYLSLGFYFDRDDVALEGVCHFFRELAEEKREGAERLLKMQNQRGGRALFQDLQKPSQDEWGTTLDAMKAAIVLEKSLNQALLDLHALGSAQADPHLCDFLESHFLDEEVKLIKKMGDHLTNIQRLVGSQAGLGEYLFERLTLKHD
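Apoferritin-based anesthetic binding model; compound displacement of fluorescent 1-AMA measured as endpoint fluorescence after 10 minutes at room temperature, scaled to free-ligand and complex controls.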
BRCA1 expr up: qHTS Assay to Identify Small Molecule Activators of BRCA1 Expression; MCF7-BRCA1-FFLuc reporter, luminescence, 48 h; response scale: scaled: vehicle 0%, 10 µM genistein 100%; Potency, µM (top dose mostly 46.1 µM), without a hit: at the top dose activation, most hits filed as activators; 380,000 tested, 1.1% active; AID 624202, 2012; note: nearly all actives have a fitted effect of over 80% in size
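Quantitative HTS in MCF7 cells stably reporting BRCA1 expression via firefly luciferase. Compound treatment lasts 48 h at 37 °C in phenol-red free MEM. Activation is expressed relative to genistein at 10 microM and DMSO.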
RGS12 GoLoco inh: qHTS Assay for Inhibitors of RGS12 GoLoco Motif Activity (Red Fluorophore); Guanine nucleotide-binding protein G(i) subunit alpha-1 (Homo sapiens), P63096; Gai1:RGS12 GoLoco peptide FP, rhodamine, 10 min; Potency, µM (highest dose often 61.6 µM), without a hit: at the top dose activity, negative = inhibition, usual class: inhibitors; 230,000 tested, 0.44% active; active = well fitted inhibition curve with a large enough effect, not every such curve was filed as active; inactive = no such curve, though single readings can be large or run the other way; note: % is set by controls: 0 for no effect and ±100 for the full control effect; nearly all actives have a fitted effect of over 30% in size
ERG Ets-DNA blk: qHTS for Small Molecule Inhibitors of the ERG Ets/DNA interaction; Transcriptional regulator ERG (Homo sapiens), P11308; fluorescence polarization, His-ERG Ets domain / labelled DNA; Potency, µM (series often up to 76.9 µM), for inactives: at the top dose FP activity, negative = inhibition, usual class: inhibitors; 370,000 tested, 0.028% active; AID 624246, 2012; active = well fitted inhibition curve with a large enough effect in the polarisation, with a control signal flat; inconclusive = small, poorly fitted or top-dose-only effect, or effect the other way, or a change in a side signal; inactive = no such curve, though single readings can be large or run the other way; the % refers to the polarisation;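 note: polarization taken with two DNA probes labelled with fluorescein and Texas red; % of control where 0% means no effect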
Target sequence (P11308 whole entry, looked up, the tested form may be a part): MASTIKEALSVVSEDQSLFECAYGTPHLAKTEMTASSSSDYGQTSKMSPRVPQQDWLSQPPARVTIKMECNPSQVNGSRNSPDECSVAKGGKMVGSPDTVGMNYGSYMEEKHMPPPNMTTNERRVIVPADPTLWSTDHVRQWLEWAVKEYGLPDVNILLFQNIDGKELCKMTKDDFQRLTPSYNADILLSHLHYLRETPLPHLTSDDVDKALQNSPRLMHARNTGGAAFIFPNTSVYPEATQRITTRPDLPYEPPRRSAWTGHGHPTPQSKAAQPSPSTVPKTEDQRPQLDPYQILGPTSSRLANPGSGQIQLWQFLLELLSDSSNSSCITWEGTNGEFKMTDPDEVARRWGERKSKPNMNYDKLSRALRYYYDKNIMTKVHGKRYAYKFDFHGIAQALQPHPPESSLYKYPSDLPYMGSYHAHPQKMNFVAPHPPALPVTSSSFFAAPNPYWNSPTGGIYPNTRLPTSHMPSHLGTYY
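His-tagged ERG Ets domain (1 uM in the protein solution; 300mM KCl, 50mM Tris-HCl, 1mM EDTA, 1mM DTT, pH 7.5) received compound, then a probe mix of 5 nM fluorescein-DNA and 100nM Texas-615-DNA. Fluorescence polarization was read for both dyes.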
* hit, by the source's call; ? = inconclusive; . = no result shown; ! = a repeat was not active; [ ] = another dose, or the depositor's remark. Sampled rows, rich in hits. Any-hit rate of the full collection: about 1.2%. Unless noted, calls come from the whole dose curve; as a rule, active = well fitted curve in the direction sought with a large enough effect; inconclusive = small, poorly fitted or top-dose-only effect, or another doubt; inactive = no such curve, though single readings can be large; an effect the other way counts as inactive or inconclusive. Potency is the fitted concentration of half-maximal effect.

SMILES	Apoferritin bind	BRCA1 expr up	RGS12 GoLoco inh	ERG Ets-DNA blk
COc1ccc(Nc2nc(-c3cccs3)cs2)c(OC)c1	-8%	-3%[1.84 µM]	-23%	-14%
COc1ccc2c(c1)CC/C(=C/c1ccco1)C2=O	1%	3.5µM*	8%	6%
CCc1cccc(CC)c1NC(=O)CSc1nc2ccc(N3C(=O)C4C(C3=O)[C@H]3C=C[C@@H]4C3)cc2s1 (stereo not given in full)	-5%	-48%	2µM*	-6%
CCN(CC)C(=O)/C=C/c1ccccc1	.	55%	.	-1%
C=C1CCC(O)C/C1=C/C=C1\CCC[C@]2(C)[C@@H]([C@H](C)/C=C/[C@H](C)C(C)C)CC[C@@H]12 (stereo not given in full)	.	.	2%	.
Cc1cc2cc(CNC(=O)Nc3ccccc3)ccc2[nH]1	-5%	11µM*	5%	5%
COC(=O)CN1C(=O)S/C(=C/c2cc(C)n(C)c2C)C1=O	?	13µM*	7%	8%
CC(=O)Cc1nsc(Nc2ccc(F)cc2)n1	-5%	?	11%	18%
O=C(NCCc1ccccc1)c1ccc(-c2cccnc2)c2ccoc12	.	7.1µM*	.	.
CC[n+]1c(C)sc2c(C)cc(C)cc21	-7%	-2%	2.5µM*	-8%
CCOC(=O)c1ccc(N=Cc2nc(-c3ccccc3)oc2OC(C)=O)cc1	-16%	12%	5%	4%
COc1ccc(C2=NC(c3ccccc3)=Nc3ccc(C)cc3N2)cc1	-5%	.	.	2%
O=[N+]([O-])c1ccc(-c2ccc(/C=N/O)o2)cc1	-14%	8.9µM*	6%	7%
Cc1nc(Oc2ccccc2C)c2oc3ccccc3c2n1	-14%	.	.	14%
CC(=O)Nc1c(C)nn(-c2ccccc2)c1N1CCC(C(=O)NCc2ccc(F)cc2)CC1	-3%	.	.	4%
Cc1nn(-c2ccccc2)cc1C(=S)Nc1ccccc1	5%	7.9µM*	3%	-7%
COc1ccc(Cc2nnc(NC(=O)Nc3ccccc3OC)s2)cc1	5%	-23%	.	28%
CC1CC=CC2C1C(=O)N(Cc1ccccc1)C2c1ccc(Br)cc1F (stereo not given)	31%	.	.	.
Cc1cccc(-n2c(C)nnc2SCC(=O)NC(C)c2ccco2)c1 (stereo not given)	.	27%	.	.
COc1ccc(C(=O)/C=C/Nc2cc(C)on2)cc1	-3%	3.2µM*	2%	.
COc1cc(/C=C2\C(=O)N(c3cccc(C(=O)O)c3)N=C2C)ccc1OCc1ccccc1	.	7.1µM*	.	.
CNc1ccc(/C=C/c2ccnc3ccccc23)cc1	.	7%	.	.
CCOC(=O)c1c(CSc2ccccc2)n(C)c2cc(Br)c(O)c(CN(C)C)c12	2%	-36%	22µM*	-16%
CC1CCN(C(=O)COC(=O)c2ccc3c(c2)OCCO3)CC1	.	?	.	-6%
O=S(=O)(c1ccc2ncccc2c1)N1CCN(c2nc(-c3cccs3)nc3ccccc23)CC1	.	1%	.	.
SMILES	Apoferritin bind	BRCA1 expr up	RGS12 GoLoco inh	ERG Ets-DNA blk
S=C(Nc1ccccc1)Nc1ccccn1	.	53%	.	.
Cc1noc(C)c1-c1ccc2ncnc(NC3CCCc4ccccc43)c2c1 (stereo not given)	-9%	.	.	.
Cc1cc(C(=O)COC(=O)c2ccc(NC(=O)CC#N)cc2)c(C)n1C1CC1	.	4.5µM*	.	4%
Cc1nc2ccc(NC(=O)c3cccs3)cc2s1	-1%	6.3µM*	.	0%
CC#N	.	.	-1%	.
N#Cc1c2c(c(Cl)n3c1nc1ccccc13)CCCC2	.	-1%	.	.
O=C(N/N=C/c1ccc2c(c1)OCO2)C1CC1	-14%	7.9µM*	.	-10%
COc1ccc(C(=O)Nc2cc3c4c(c2)CC(=O)N4CCC3)c(OC)c1	.	4µM*	.	-6%
CCN(CC)c1ccc(/C=C/C2=C3C=CC=CC3NC=C2)cc1 (stereo not given)	.	50%	.	.
COc1ccccc1N1CCN(/N=C/c2cc(OC)c(O)c(OC)c2)CC1	-12%	75%	2.8µM*	4%
CC(=O)Oc1ccc(-c2cc3c(OC(C)=O)cc(OC(C)=O)cc3oc2=O)cc1	.	6%	.	11%
CCCC[C@H](NC(C)=O)C(=O)N[C@@H](CCC(=O)O)C(=O)N[C@@H](Cc1cnc[nH]1)C(=O)N[C@H](Cc1ccccc1)C(=O)N[C@@H](CCCN=C(N)N)C(=O)N[C@H](Cc1c[nH]c2ccccc12)C(=O)NCC(N)=O	3%	.	.	.
NC(=O)c1ccccc1OCC(=O)Nc1ccc2c(c1)OCCO2	.	3.5µM*	.	11%
O=C1CC(c2ccc3c(c2)OCCO3)Oc2ccccc21 (stereo not given)	?	11µM*	.	1%
CCc1nc(SCc2ccc(OC)cc2)n[nH]1	0%	11µM*	.	-3%
O=C(CN1C(=O)NC2(CCCCC2)C1=O)Nc1ccc2c(c1)OCCCO2	.	5µM*	.	5%
S=C(NCc1ccco1)Nc1ccc(Cl)cc1Cl	4%	7.9µM*	-11%	-2%
Cc1ccnc(SCC(=O)c2cccs2)n1	-17%	2.5µM*	7%	1%
CCOC(=O)CCCNC(=O)N1CCc2nc(-c3ccccc3)c3c(c2C1)CO[C@@H](C)C3	.	.	3%[14.2 µM]	.
CC(C)Cn1c(-c2cccs2)nc2ccccc21	-22%	1%	2%	5%
Cc1cc2cc(CNC(=O)c3ccc(S(=O)(=O)N4CCCC4)cc3)ccc2n1C	?	9%	-84%	?
Cc1c(C(=O)Nc2cccc(C(F)(F)F)c2)sc2nc3n(c(=O)c12)CCC3	2%	.	.	8%
Oc1ccc(-c2cnns2)c(O)c1	0%	-32%	1.3µM*	3%
Cc1ccc(/C=N/NC(=O)c2ccc3c(c2)OCCO3)s1	-8%	2.5µM*	27%	22%
Cc1ccc2oc3ccccc3c(=O)c2c1	.	71%	.	7%
SMILES	Apoferritin bind	BRCA1 expr up	RGS12 GoLoco inh	ERG Ets-DNA blk
Cc1ccc(C)c(NC(=S)NNC(=O)c2csc3c2CCC(C)C3)c1 (stereo not given)	28µM*	-31%	11%	20%
COc1ccc(NCc2cc3cc4c(cc3n(CC(=O)Nc3ccc(C)c(C)c3)c2=O)OCO4)cc1	-10%	-8%	.	3%
CCOC(=O)c1c(C)c(C(=O)NCCc2ccccc2)c(C)n1C	-2%	10µM*	-7%	3%
CCCc1nnc(NC(=O)c2cccc(OC)c2)s1	-19%	7.1µM*	-7%	-1%
COc1ccc(-c2nc3ccc(NC(=O)CO)cc3c(=O)n2Cc2cccc(Cl)c2)cc1COc1ccc(NC(C)=O)cc1	.	-48%	.	.
CCCCOc1ccc(-c2nnc(N)s2)cc1	-12%	6.3µM*	6%	6%
Cc1cccc(OCc2nc(C#N)c(NCCN(C)C)o2)c1	-7%	19%	4%	-5%
O=C(Cc1cccs1)NCc1cc(Cl)cc(Cl)c1	7%	?	.	-7%
CC1=Nn2c(nc3sc4c(c3c2=O)CCCC4)SC1	-4%	7.1µM*	12%	5%
CC(=O)Cc1nsc(Nc2ccc(Cl)cc2)n1	-18%	10µM*	-1%	-3%
